The entries come from a sample that favours hits as a whole.
Shiga inhibitor: A qHTS for Small Molecule Inhibitors of Shiga Toxin; Vero cells, Shiga toxin protein synthesis inhibition reporter; inhibition, % at 38.7 µM; hit rate 9.2% among 290,000; AID 2315, 2010; in the data active means inhibition mostly above about 28%, no sharp cut-off; inactive means mostly below about 43%; further: 0% is about no effect
AmpC detergent: qHTS Inhibitors of AmpC Beta-Lactamase (assay with detergent). AmpC hydrolysis of nitrocefin, absorbance 480 nm, 0.01% Triton. hit rate 0.041% among 370,000. Potency, µM (top dose mostly 114 µM), without a hit: top-dose activity change, negative = inhibition, usual class: inhibitors. P00811;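 further: potency means the concentration at half of the fitted maximal effect; 0% = no-compound wells and -100% = no-enzyme wells; nearly all actives have a fitted effect of over 25% in size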
Target sequence (P00811 whole entry, looked up): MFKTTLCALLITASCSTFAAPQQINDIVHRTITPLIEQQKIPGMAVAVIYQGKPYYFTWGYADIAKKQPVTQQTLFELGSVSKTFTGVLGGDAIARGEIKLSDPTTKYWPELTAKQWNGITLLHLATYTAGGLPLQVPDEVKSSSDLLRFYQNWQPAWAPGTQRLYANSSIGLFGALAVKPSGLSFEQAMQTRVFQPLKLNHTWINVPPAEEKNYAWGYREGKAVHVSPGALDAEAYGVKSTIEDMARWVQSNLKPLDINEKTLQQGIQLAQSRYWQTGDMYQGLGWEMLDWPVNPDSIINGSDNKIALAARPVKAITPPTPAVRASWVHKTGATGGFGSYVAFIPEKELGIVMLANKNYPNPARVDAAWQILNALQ
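AmpC (5.3 nM in the dispensed reagent) in 20 mM phosphate pH 7.0 with 0.01% (detergent screen) or 0.0001% Triton X-100 was preincubated with compounds for 15 min at room temperature. Nitrocefin was then added from an 800 uM solution, and hydrolysis was followed at 480 nm.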
CHX counter: Cycloheximide Counterscreen for Small Molecule Inhibitors of Shiga Toxin; max response, %; hit rate 12% among 300,000; AID 2314, 2010; cell reporter, cycloheximide protein synthesis inhibition counterscreen; in the data active means max response mostly above about 13%, no sharp cut-off; inactive means mostly below about 14%; further: read at 38.3 µM for the half of the compounds with a filed dose; 0% is about no effect
NS1 function inh: qHTS Assay for Inhibitors of Influenza NS1 Protein Function; Potency, µM (top dose mostly 46.1 µM), without a hit: at the highest dose activity, positive = more growth; hit rate 0.4% among 270,000; AID 2326, 2010; calls by dose curve; further: potency means the concentration at half of the fitted maximal effect; actives are rising curves; nearly all actives have a fitted effect of over 50% in size
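Recovery from NS1-induced slow growth read by OD600 in budding yeast switched to galactose assay medium (pH 6.0, -URA) at 1:100 dilution. Compound 23 nl per well; the matching strain lacking NS1 serves as control.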
AmpC inh no detg: qHTS Inhibitors of AmpC Beta-Lactamase (assay without detergent); AmpC nitrocefin hydrolysis, absorbance 480 nm, 0.0001% Triton; Potency, µM (highest dose often 57.1 µM), inactives show at the top dose activity change, negative = inhibition, usual class: inhibitors; P00811; hit rate 0.52% among 330,000;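 further: potency means the concentration at half of the fitted maximal effect; plate controls were no compound for no effect and no enzyme for full effect; nearly all actives have a fitted effect of over 20% in size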
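AmpC (5.3 nM in the dispensed reagent) in 20 mM phosphate pH 7.0 with 0.01% (detergent screen) or 0.0001% Triton X-100 was preincubated with compounds for 15 min at room temperature. Nitrocefin was then added from an 800 uM solution, and hydrolysis was followed at 480 nm.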
Numbers without * were called inactive; ? = inconclusive; . = no result given; [ ] = dose if it differs, or a comment. Unless noted, the call rests on the fitted dose curve; in most records, active means well fitted curve in the direction sought with a large enough effect; inconclusive means small, poorly fitted or top-dose-only effect, or another doubt; inactive means no such curve, though single readings can be large; an effect the other way counts as inactive or inconclusive.

SMILES	Shiga inhibitor	AmpC detergent	CHX counter	NS1 function inh	AmpC inh no detg
CCOC(=O)N1CCN(C(=O)COc2ccc3c(c2)C(=O)CC(C)(C)O3)CC1	-5.6	-2.4%	-3.0	.	-6.7%
Cc1cc(C)nc(NCc2ccc(Cl)cc2)n1	-17.7	?	-0.9	-9.5%	-14.6%
CC(=O)NCCc1nc2cc(NC(=O)c3ccccc3Cl)ccc2n1C	25.9	-19.0%	16.7*	-1.8%	-6.4%
OC1CCN(c2c3c(nc4cc(-c5ccc(F)cc5)nn24)CCC3)CC1	-5.6	-10.4%	1.9	-4.8%	-5.0%
Cn1c(=O)cc(SCC(=O)N2CCN(c3ccc(F)cc3)CC2)c2ccc(Cl)cc21	.	5.3%	.	.	.
Cc1nc(-c2ccc(NC(=O)c3ccccc3C)cc2)cs1	61.2*	-0.8%	31.1*	-36.9%	-16.5%
Cc1ccc(C(=O)N(c2ccccn2)C(C)c2ccco2)cc1 (stereo not drawn)	31.4	-18.5%	12.1	-4.1%	-4.7%
Cc1ccc(-n2c(C)cc(C(=O)CSc3nnnn3C)c2C)cc1	66.1*	0.0%	52.9*	-47.0%	?
NNc1n[nH]c(=S)n1N	62.7*	4.9%	39.7*	-9.5%	-5.4%
COc1cc(C(=O)Nc2nccs2)ccc1OCc1c(C)noc1C	33.5	-15.6%	21.9	-4.8%	-17.4%
COc1cccc2cc(C(=O)NC(C)C3CCCO3)c(=O)oc12 (stereo not drawn)	63.0*	4.0%	45.1*	-0.5%	-11.7%
O=C(N/N=C/C(Cl)=C\c1ccccc1)c1cnccn1	131.8*	0.5%	52.9*	-10.0%	-13.7%
Cc1ccc(NC(=O)Nc2ccc(Cl)c(Cl)c2)nc1	70.0*	2.4%	32.3*	2.1%	-20.8%
CCOc1cc(C2NN=C(c3ccccc3)S2)ccc1OCc1ccc(F)cc1 (stereo not drawn)	112.2*	-1.4%	43.0*	-12.7%	1.1%
O=C(NCc1ccccn1)c1ccc(Cl)cc1Cl	50.8*	-0.2%	28.4*	2.6%	-11.5%
Cc1cccc(-c2cc3nc4c(c(N5CCOCC5)n3n2)CCCC4)c1	72.8*	-3.6%	32.0*	-80.3%	104.7%
COC(=O)CCC(=O)NNC(=O)C1CC1(c1ccccc1)c1ccccc1 (stereo not drawn)	-5.9	?	-4.2	-0.5%	-2.6%
Cc1ccnc(Nc2nc(-c3ccccc3)cs2)c1	89.5*	4.0%	55.3*	-12.3%	-28.7%
CCOC(=O)c1ccc(NC(=O)c2c(NCc3cccc(OC)c3OC)sc3c2CCC3)cc1	.	4.6%	.	.	.
CSc1ccccc1NC(=O)CSCc1ccc(C)cc1	5.8	-5.9%	21.4	-116.8%	0.2%
CN1CCc2ccc(NC(=O)c3ccc(C(F)(F)F)cc3)cc2C1	25.1*	?	13.7*	-2.1%	0.0%
O=C(NCc1ccco1)C(c1ccco1)N(CCc1ccccc1)C(=O)Cn1nnc2ccccc21 (stereo not drawn)	17.9	8.2%	7.4	-25.9%	10.5%
CC(=O)Nc1cc(C)nn1-c1nc2ccccc2s1	52.2*	0.4%	33.1*	-0.9%	-13.3%
Cc1ccc(-c2ccc(=O)n(Cc3c(F)cccc3Cl)n2)cc1	9.5	-4.1%	20.0*	-5.9%	2.5%
c1ccc(-c2cc3n(c2)CCc2ccccc2-3)cc1	49.2*	-14.3%	14.9*	0.1%	-35.2%
SMILES	Shiga inhibitor	AmpC detergent	CHX counter	NS1 function inh	AmpC inh no detg
CC(=O)c1ccc(NC(=S)NC(=O)/C=C/c2ccccc2)cc1	38.3*	-7.6%	23.7*	5.1%	-2.4%
CC(C)NC(=O)C1CCN(C(=O)c2ccc(-c3ccccc3)cc2)CC1	-5.2	-2.0%	-1.2	-12.3%	.
O=C(NCCN1CCOCC1)C1CCC(CNS(=O)(=O)c2ccc(Cl)cc2)CC1 (stereo not drawn)	-9.6	-6.0%	-4.5	-4.4%	29.0%
C=CCn1c(SCC(=O)c2ccc(O)c(O)c2)nnc1-c1cccc(OC)c1	.	0.4%	.	.	-27.2%
COc1cc(C(c2c(C)[nH][nH]c2=O)c2c(C)[nH][nH]c2=O)ccc1OC(=O)c1cccc(C)c1	-0.6	12.4%	-6.1	.	.
Cc1ccc(C(=O)Nc2ccc([N+](=O)[O-])cn2)o1	122.1*	-6.3%	44.8*	4.4%	-8.9%
O=C(c1nc2ccc([N+](=O)[O-])cc2[nH]c1=O)[C@@H](O)c1ccc2c(c1)OCO2	.	.	.	-10.5%	.
CC(C)Nc1nnc(Sc2ccc(Cl)cc2[N+](=O)[O-])s1	2.9	-15.9%	-3.4	1.8%	-16.5%
CC(=O)Nc1ccc(OC(=O)CC2SC(=O)NC2=O)cc1 (stereo not drawn)	-3.3	-4.5%	-1.4	0.8%	-11.4%
COc1ccc(C(=O)O/N=C(\N)c2ccccn2)c(OC)c1	33.9	0.3%	29.2*	-46.2%	61.2%
COc1ccc(-c2cc(C(=O)Nc3ccc(S(=O)(=O)Nc4ncccn4)cc3)c3ccccc3n2)cc1	-4.3	10.3%	1.6	-0.7%	-35.7%
CN1C(=O)c2ccc(NC(=O)CSc3ccccc3)cc2C1=O	32.0	-6.0%	27.5*	-17.2%	-24.1%
O=C(c1ccc(-c2ccccc2)cc1)C1CCCN(Cc2ccncc2)C1 (stereo not drawn)	53.3	-6.8%	48.4*	-1.8%	104.6%
CS(=O)(=O)Nc1ccc(C2=NN(C(=O)c3ccco3)C(c3ccccc3F)C2)cc1 (stereo not drawn)	21.9	7.9%	15.1	.	-43.0%
C/C(Cn1cnc([N+](=O)[O-])n1)=N\NC(=O)c1ccccc1	57.1*	-5.3%	30.1*	15.2%	-15.4%
Cc1ccc(CSCCC(=O)NCc2ccc(F)cc2Cl)cc1	.	-3.2%	.	.	.
COCCCNC(=O)c1sc2ncnc(N3CCc4ccccc4C3)c2c1C	8.7	?	11.6*	14.3%	150.1%
Fc1ccc(CSc2nnc3ccccn23)c(Cl)c1	95.9*	-15.8%	44.5*	.	-12.4%[11.4 µM]
O=C(Nc1ccccc1)Nc1ccc2ncoc2c1	63.6*	-14.1%	41.9*	-3.9%	-34.1%
Nc1ccc(Nc2nc(-c3cccs3)cs2)cc1	7.8	-5.2%	-1.4	-0.8%	6.7%
Cc1ccc(S(=O)(=O)N2CCCCC2CCNC(=O)C(=O)NCc2ccccc2)cc1 (stereo not drawn)	.	?	.	.	-4.0%
CCC(=O)Nc1nnc(Cc2ccccc2)s1	15.8	-4.0%	10.3	-11.7%	-20.2%
O=C(NNC(=S)NC1CCCCC1)c1ccccc1O	62.1*	-6.6%	15.8*	.	-24.7%
CCc1ccc(NC(=O)c2cc(CC(C)C)on2)cc1	38.9*	-12.5%	32.9*	?	-12.6%
Oc1ccc(/C=N/NC(=S)Nc2cccnc2)cc1O	-30.2	?	1.3	20.0%	-43.6%
COc1cccc(NC(=O)c2csc3c2CCCCC3)c1	.	14.3%	.	.	.
CN(c1ccccc1)S(=O)(=O)c1ccc(NC(=O)c2ccco2)cc1	19.7	-4.9%	13.8	.	-8.3%
Cc1ccc(C(=O)CC(=O)COc2ccc(Cl)cc2C)cc1	-6.5	?	5.4	-0.6%	2.24µM*

From PubChem BioAssay
